Results as given in PubChem BioAssay AID624352 (Sanford-Burnham Center for Chemical Genomics, 2012).
Out of some 360,000 compounds screened, about 2,600 (0.72%) were called active.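 How the source made its calls: active means inhibition of the luminescence signal of 40% or more relative to plate controls, in a single-dose primary screen at 18.75 µM; inactive means the rest.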 The entries come from a sample that favours actives as a whole.

Experiment: blockers of HIF-2a driven luciferase – luminescence, 786-0 RCC cells, primary screen (AID 624352)
Settings: 786-0 RCC cells HIF-2a reporter, overnight, at 18.8 µM, stronger effect = higher value

Compound | inhibition
COc1ccccc1/C=C/C(=O)NC1CC2CCC1C2 (centres undefined) | -129% (inactive)
NC[C@H](Cc1ccccc1)NCCc1cc(C(F)(F)F)cc(C(F)(F)F)c1 | 8.13% (inactive)
Cc1ccc(NC(=O)CCN2C(=O)c3ccccc3C2=O)cc1C | -6.43% (inactive)
CCCCSc1[nH]c(=O)c(C(=O)OCC)cc1C#N | 5.92% (inactive)
COc1ccccc1CNC(=O)COc1ccc(C)nc1[N+](=O)[O-] | -1.54% (inactive)
COCCn1c(SCC(=O)Nc2nc(C)cs2)nnc1C(C)C | 9.65% (inactive)
CCN(CC)CCCC(C)n1c2nc(=O)[nH]c(=O)c-2nc2cc(Cl)ccc21 (centres undefined) | 70.8% (active)
CCOC(=O)c1c(C)oc(C)c(C(=O)OCC)c1=O | 0.843% (inactive)
O=C(CN1C(=O)/C(=C\c2ccc(C(F)(F)F)cc2)Sc2ccccc21)NCc1ccco1 | -23.3% (inactive)
O=S1(=O)CCC(NC(=S)SCc2ccccc2Br)C1 (centres undefined) | 37.1% (inactive)
CCOC(=O)/C(=C\c1ccc([N+](=O)[O-])cc1)C(=O)c1cc(C(C)=O)c(Nc2ccccc2)s1 | 8.67% (inactive)
O=C(COC(=O)CN1C(=O)C2CCCCC2C1=O)Nc1ccc(F)c(F)c1F (centres undefined) | 15.9% (inactive)
Cc1cccc(C(=O)Nc2ccc(C(=O)/C=C/c3cccs3)cc2)c1 | -134% (inactive)
O=C(c1ccccc1Cl)N(Cc1ccccc1F)N1C(=O)CCCC1=O | 16.7% (inactive)
O=C(/C=C/Sc1ncn[nH]1)c1ccc(Cl)cc1 | 88.1% (active)
Cc1cc(-c2n[nH]c(=S)n2/N=C/C(Br)=C/c2ccccc2)n[nH]1 | 87% (active)
OCCNCCCCOc1ccccc1F | -0.6% (inactive)
CN1c2ccc(C=O)c3c(C=O)ccc(c23)N(C)C1(C)C | 25.6% (inactive)
CCOC(=O)c1[nH]c(C)c(C(=O)OCC(=O)N2c3ccccc3CC2C)c1C (centres undefined) | 2.58% (inactive)
CCCCNC(=O)OCCSCCS(=O)(=O)c1ccc(Cl)cc1 | 10.7% (inactive)
CN(C)CCn1c2c(c(SCC(=O)NCc3ccccc3)nc1=O)CCC2 | 11.3% (inactive)
Nc1cccc(OCCCCCOc2cccc(N)c2)c1 | -55.8% (inactive)

Compound | inhibition
Cc1c(Cl)cccc1NC(=O)CCC(=O)N/N=C/c1ccco1 | 6.46% (inactive)
OCCC#Cc1ccc(N2C(c3ccsc3)=Cc3ccc(F)cc3C2c2c[nH]c3ccccc23)cc1 (centres undefined) | -21.5% (inactive)
CN(C)S(=O)(=O)c1cc(NC(=O)CN2C(=O)NC3(CCCc4ccccc43)C2=O)ccc1Cl (centres undefined) | 12.2% (inactive)
COc1cc(C(=O)OCC(=O)NC(C)CCc2ccccc2)cc(OC)c1OC (centres undefined) | 26.2% (inactive)
COc1ccc2c(c1OC)C(=O)OC2Nc1nc(-c2ccccc2)cs1 (centres undefined) | 57.8% (active)
COc1ccc(OC)c(NC(=O)C2CCCN2S(=O)(=O)c2cccc3nsnc23)c1 (centres undefined) | 16.7% (inactive)
COc1ccc(Nc2ncnc3ccc(Br)cc23)c(OC)c1 | 75.3% (active)
CC(=O)Nc1ccc(NC(=O)CC2CCCC2)cc1 | -38.5% (inactive)
Cc1nn(-c2ccccc2)c(=O)c2noc(C)c12 | 3.29% (inactive)
Cc1ccc(-c2noc(-c3ccccc3C(=O)NCC3CCCO3)n2)cc1 (centres undefined) | -126% (inactive)
NS(=O)(=O)c1cc(Cl)c(Cl)c(S(N)(=O)=O)c1 | -2.27% (inactive)
COc1ccc(/C=C2/SC(=O)N(CCCCCC(=O)Nc3ccccc3C(=O)O)C2=S)cc1 | 84.2% (active)
Cc1cccc(OCCC(=O)Nc2cc(S(=O)(=O)N3CCCCC3)ccc2N2CCOCC2)c1 | -42.8% (inactive)
Clc1ccc2nc(-c3ccccc3)nc(C(Cl)Cl)c2c1 | 57.1% (active)
Cc1ccc(NC(=S)NC(NC(=O)Cc2cccc3ccccc23)C(Cl)(Cl)Cl)cc1 (centres undefined) | 54.6% (active)
Cc1ccc(NC(=O)N2CCC(C(=O)NCc3ccc(F)cc3)CC2)cc1 | 11.1% (inactive)
COC(=O)c1c(NC(=O)CCN2CCOCC2)sc2c1CCCC2 | 5.82% (inactive)
Cc1cccc(NS(=O)(=O)c2ccc(C)c(C(=O)NCc3cccnc3)c2)c1 | 9.9% (inactive)
CC(OC(=O)/C=C/c1ccccc1)C(=O)NC1CCCCC1C (centres undefined) | 8.8% (inactive)
CCOc1ccc(OCC(=O)Nc2c3c(nn2C(C)(C)C)CS(=O)(=O)C3)cc1 | -1.94% (inactive)
O=C1C=C(c2ccc(Cl)cc2)C(=O)N1Nc1ccccc1 | 64.8% (active)
Brc1ccc2c(c1)[C@H]1OCC[C@H]1[C@@H](c1cccs1)N2 | -2.71% (inactive)

Compound | inhibition
Cc1ccccc1C(=O)N1CCC(C(=O)Nc2ccc(S(=O)(=O)N(C)C(C)C)cc2)CC1 | 16.4% (inactive)
Cc1cc(Cl)c(S(=O)(=O)Nc2ccc3c(c2)OCCO3)cc1OCC(N)=O | 43.7% (active)
C[C@H]1CN([C@@H](C)CO)C(=O)CCCn2cc(nn2)CO[C@@H]1CN(C)S(=O)(=O)c1cccs1 | 6.28% (inactive)
Cc1ccc(N(Cc2ccccc2O)C(=O)c2ccccc2F)cc1 | 16.1% (inactive)
Cc1cc(C)c2c(NC(=O)C3CC3)nn(C)c2n1 | 0.567% (inactive)
Cc1cc(C(=O)N2CCCC2(C)C(=O)O)c(C)o1 (centres undefined) | -4.82% (inactive)
O=c1oc2ccccc2cc1-c1cn(-c2ccccc2)c(=S)[nH]1 | 73.6% (active)
CN(C)S(=O)(=O)c1ccc(Oc2ccc(S(=O)(=O)N(C)C)cc2)cc1 | 0.813% (inactive)
CC1CCc2sc3nc(N4CCN(CCO)CC4)n4ncnc4c3c2C1 (centres undefined) | -149% (inactive)
C=CCN(C(=O)Cn1ncc2c1-c1cc(C)ccc1OC2)c1ccccc1 | 8.04% (inactive)
CCc1ccc(CNC(=O)C2CCCN(c3nc4ccccc4o3)C2)cc1 (centres undefined) | 12.9% (inactive)
CCOC(=O)c1c(C)nn(-c2ncccc2NC(=O)CCC(=O)O)c1C | 11.8% (inactive)
Cc1coc2cc3oc(=O)c(CCC(=O)O)c(C)c3cc12 | 17% (inactive)
CC(=O)Nc1ccc(C(=O)CSc2nnc(Cc3ccccc3)o2)cc1 | -43.3% (inactive)
O=C1CCC(C(=O)OCC(=O)Nc2ccc(OC(F)F)cc2)=NN1 | -7.05% (inactive)
COc1cc(C(=O)NCc2nnc(SCC(=O)c3ccc(Cl)cc3)o2)cc(OC)c1OC | 5.32% (inactive)
COc1ccc(/C=N/N=C/c2c[nH]c(=O)c(C#N)c2Nc2ccccc2)cc1 | 22.7% (inactive)
Cc1ccc(OCC(=O)c2cc(C)n(Cc3ccco3)c2C)c([N+](=O)[O-])n1 | 48.1% (active)
COc1ccc(C(=O)Nc2ccccc2C(=O)N/N=C/c2ccc(O)c(OC)c2)cc1 | 69.5% (active)
OCCCNc1nccc(-c2cc(Nc3cccc(Cl)c3)ncn2)n1 | -18.5% (inactive)
